Test results: PubChem BioAssay AID1220 (Sanford-Burnham Center for Chemical Genomics, 2008)
The campaign covered roughly 190,000 compounds. About 1,300 (0.68%) were called active. This is one part of a sample in which actives are shown more often than they occur. Values without a mark were called inactive. Rule as the data show it: active = inhibition above about 50%; inactive = the rest.

What follows are compounds tested against Mannose-6-phosphate isomerase (Homo sapiens) (UniProt P34949) (assay: human PMI inhibitors, high substrate, primary screen, biochemical, fluorescence intensity, high mannose 6-phosphate (AID 1220)). Conditions: recombinant PMI enzyme, coupled fluorescence intensity; at 20 µM; active compounds read high.
Sequence of Mannose-6-phosphate isomerase (Homo sapiens) (P34949 whole entry, looked up): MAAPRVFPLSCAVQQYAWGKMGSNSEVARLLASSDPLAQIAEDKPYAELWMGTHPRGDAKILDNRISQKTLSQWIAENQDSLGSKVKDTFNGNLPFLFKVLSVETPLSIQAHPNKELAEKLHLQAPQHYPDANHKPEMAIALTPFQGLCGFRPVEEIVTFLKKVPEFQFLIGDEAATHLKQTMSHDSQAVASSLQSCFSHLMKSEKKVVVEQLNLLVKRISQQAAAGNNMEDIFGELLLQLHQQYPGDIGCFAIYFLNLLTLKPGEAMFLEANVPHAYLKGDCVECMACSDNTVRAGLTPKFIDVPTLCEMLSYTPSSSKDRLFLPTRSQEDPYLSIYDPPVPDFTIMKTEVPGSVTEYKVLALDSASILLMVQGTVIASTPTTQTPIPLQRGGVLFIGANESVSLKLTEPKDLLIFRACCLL

Compound | inhibition
CCCCCC(=O)Nc1cc2[nH]c(=O)cc(COC)c2cc1C | -2.7%
N#CC1=C2SCN(Cc3ccco3)CN2C(=O)CC1c1c(F)cccc1Cl (configuration not stated) | -26.5%
COc1cc(/C=N/NC(=O)[C@H](Cc2c[nH]c3ccccc23)NC(=O)OCC(C)C)cc([N+](=O)[O-])c1O | 14.5%
c1ccc2c3c(cc(N4CCOCC4)c2c1)OC1(N2CCOCC2)CCCCC1O3 (configuration not stated) | 60.5% (active)
CC1C(C#N)=C(N)OC2=C1C(=O)CC(c1ccccc1)C2 (configuration not stated) | 10.5%
CCOc1cc(N2CCOCC2)c(OCC)cc1NC(=O)c1ccc(=O)n(Cc2ccccc2)n1 | 7.5%
CCOc1cc(NC(=S)NCC2CCCO2)c(OCC)cc1NC(=O)c1ccc(F)cc1 (configuration not stated) | 54.9% (active)
C=CCc1ccccc1OCCNCc1ccccc1 | 1%
O=C(NCc1cccs1)N[C@@H](Cc1ccccc1)C(=O)O | -2.3%
CC(=O)c1c(C(C)=O)c(C)n(-c2cccc3cccnc23)c1C | -2.3%
O=C1CC(N2CCN(c3ccccc3)CC2)C(=O)N1c1ccc2c(c1)OCO2 (configuration not stated) | -2%
COc1ccc(-n2nc3c(N)n[nH]c3cc2=O)cc1 | -97.5%
COc1cccc(C(=O)C2CCCN(C(=O)c3cccc(C#CC(C)(C)O)c3)C2)c1 (configuration not stated) | 13%
CC(C)=CCCC1=CCC(/C=N/NC(N)=O)C(C)C1 (configuration not stated) | -36.5%
CCC(=O)Nc1cccc(NC(=O)CSc2nnc(-c3ccc(NS(C)(=O)=O)cc3)n2CC)c1 | -2.3%
Cc1ccc2nc(N3CCCCC3)c(C=O)c(=O)n2c1 | -6.8%
O=C1c2cccc3cccc(c23)C(=O)N1Cc1ccco1 | -4.4%
COc1ccc(N=Cc2sc3ccccc3c2Cl)cc1 | 1.8%
CCCn1c(CNc2ccccc2O)nc2ccccc21 | 34.6%
Cc1nn(-c2ccccc2)c(Cl)c1/C=N/NC(=O)c1cccnc1 | -3.1%
CN1c2ccccc2N(C)C1c1c(O)ccc2ccccc12 | 55.3% (active)
COc1ccc(-c2nnc3ccc(SCC(=O)N4CCOCC4)nn23)cc1 | -2.8%
CC1(C)OC(C)(C)/C(=C/Nc2ccccc2)C1=O | 0.4%
CC(C)OCCCNC(=O)c1ccc(N(C)S(C)(=O)=O)cc1 | 6.8%
CCOc1cc(NC(=S)NCC2CCCO2)c(OCC)cc1NC(=O)c1ccc(C)cc1 (configuration not stated) | 58.2% (active)

Compound | inhibition
COc1cccc(NC(=O)NC2(C(F)(F)F)Oc3ccccc3O2)c1 | 48.7%
Cc1cc2ncn(CCOc3ccccc3C#N)c2cc1C | 0.3%
CCN(CC)c1cccc(OCC(=O)N(C)CCC#N)c1 | 53.3% (active)
Cc1c(O)c(CN2CCCCC2)cc2c1oc(=O)c1ccccc12 | 1.8%
CCC(O)(C#CCN1CCCCC1)CC | -6.1%
Cc1sc(/N=C/c2c(O)ccc3ccccc23)c(C#N)c1C | -3.6%
CCCc1cc(=O)[nH]c(SCC(=O)N(C)Cc2ccccc2)n1 | 10.9%
Cc1nc2n(n1)C(O)c1cc([N+](=O)[O-])ccc1S2 (configuration not stated) | 7.3%
COc1ccccc1C(=O)Nc1ccccc1SC | 10.6%
COc1ccc(S(=O)(=O)N2CCCCC2)cc1NC(=S)Nc1cccc(Cl)c1C | 7.7%
Cc1nc2c(c(=O)n1CCC1=CCCCC1)c1nc3ccccc3nc1n2/N=C/c1ccco1 | 15.8%
CCCCNC(=O)c1onc(CSc2cc(C)cc(C)c2)c1C(=O)O | -4%
CCC(C)(C(=O)NC1CCCCC1)N(Cc1cccs1)C(=O)c1ccccn1 (configuration not stated) | -2%
COc1ccc(C2Nc3ccccc3C(=O)N2NS(=O)(=O)c2ccc(C)cc2)cc1 (configuration not stated) | 5.5%
Oc1c(C(c2ccc(Cl)cc2)N2CCCC2)cc(Cl)c2cccnc12 (configuration not stated) | 44.8%
Nc1nc(F)cc(NCc2ccccc2)n1 | 10.5%
Cc1nc(NC(=O)CN(C)S(=O)(=O)c2ccc(Br)cc2)sc1C | 1.7%
COc1cc(OC)c(C2CC(=O)N3CN(c4ccc(C)cc4)CSC3=C2C#N)cc1OC (configuration not stated) | 28.2%
Oc1ccc2ccccc2c1C=Nc1ccccc1-c1nc2ccccc2[nH]1 | 22.9%
O=C(NC1CCCc2ccccc21)c1ccc2c(c1)OCO2 (configuration not stated) | 8.7%
CC(C)C(C)NC(=O)CN1C(=O)NC2(CCCc3ccccc32)C1=O (configuration not stated) | -2.2%
O=C(NCc1ccco1)Nc1ccccc1Cl | 5.5%
COc1ccc(C)cc1-n1c(SCC(=O)Nc2cc(C)on2)nc2ccccc2c1=O | 10.8%
CC(=O)Nc1ccc(NC2=C(Cl)C(=O)c3ccccc3C2=O)cc1 | 57.8% (active)
COc1ccc2c(c1)Cc1sc(NC(=O)c3ccco3)nc1-2 | 45.8%

Compound | inhibition
Cc1ccccc1N=Cc1c(O)n(-c2nccs2)c(=O)c2ccccc12 | 16.2%
CCN(CC)c1ccc(N=Cc2cc(Br)ccc2O)cc1 | 63.1% (active)
COCCNC(=O)C1CCCN(c2nn3c(=O)cc(C)nc3s2)C1 (configuration not stated) | 7.2%
CCOC(=O)CCCNC(=O)COC(=O)c1cccc(C)c1O | -3.7%
Cc1ccsc1/C=N/NC(=O)c1cc(-c2ccncc2)nc2ccccc12 | -9.2%
CCOc1ccc(N=C(NN)c2ccc3ccccc3n2)cc1 | -57.4%
CC(=O)Cc1nsc(Nc2cccc(C)c2)n1 | 6.5%
CC(=O)N1CCc2cc(S(=O)(=O)NC(CC(C)C)C(=O)N3CCn4c3nc3ccccc34)ccc21 (configuration not stated) | 6.2%
COc1ccc2nc3ccccc3nc2c1NC(=O)c1ccc(Cl)cc1 | 23%
CC(=O)Nc1ccc(S(=O)(=O)N=S(C)(C)=O)cc1 | 15.7%
CC(C)c1ccc(CNC(=O)C(=O)Nc2nccs2)cc1 | -3.8%
CCOc1ccc(-c2nc(C#N)c(NCC(C)C)o2)cc1 | -0.5%
CCOC(=O)CSc1nc2c(c(=O)[nH]c(=O)n2C)n1CCCc1ccccc1 | 2.2%
O=C1C2C3C=CC(C4CC34)C2C(=O)N1/N=C/c1ccc(-c2ccc(Cl)cc2[N+](=O)[O-])o1 (configuration not stated) | 7.4%
Cc1cc(C)c(C(=O)/C=C/C=C/c2ccccc2)c(=O)[nH]1 | 22.8%
O=C(NC1CCCCC1)C(c1cc2c(cc1[N+](=O)[O-])OCO2)N1CCCCC1 (configuration not stated) | 46.3%
COc1ccc(NC(=O)CSc2ncnc3c2cnn3Cc2ccccc2)cc1 | 8.2%
CC1CCCCN1C(=O)C12CCC(C)(C(=O)C1)C2(C)C (configuration not stated) | 48.1%
COCCNC(=O)CN1CCN(Cc2cccc(Cl)c2)C1=O | 10.3%
CCOC(=O)c1ccc(S(=O)(=O)N2CCN(S(=O)(=O)CC)CC2)cc1 | 4.2%
CCN(CC)C(=S)NC(=O)c1ccc(Cl)cc1Cl | 0.2%
Cc1cc(C)c(S(=O)(=O)n2cnc3ccccc32)c(C)c1 | -6%
O=[N+]([O-])c1ccc(O)c(C=Nc2ccc3nc(-c4ccccc4)[nH]c3c2)c1 | 8.2%
CC(C)CCNC(=O)C(CC(C)C)N(Cc1ccc2c(c1)OCO2)C(=O)c1snc(C(N)=O)c1N (configuration not stated) | 51% (active)
Clc1ccc(Cn2cccn2)cn1 | 10.3%

Compound | inhibition
COc1cc(/C=C(\C#N)c2nc3ccccc3[nH]2)c([N+](=O)[O-])cc1OCc1ccccc1 | 66.5% (active)
COc1cc(/C=C(/C#N)c2nc3ccccc3[nH]2)ccc1Oc1ncccc1[N+](=O)[O-] | 11.5%
Nc1nc2n(n1)C(=O)CC(c1ccccc1[N+](=O)[O-])N2 (configuration not stated) | 9.2%
CN(C)c1ccc(NC(=O)c2cn(-c3ccccc3)nc2-c2cccs2)cc1 | 13.7%
COC(=O)C1=C(C)NC(C)=C(C(=O)OC)C1c1ccc(-c2cc(Cl)ccc2Cl)o1 | -1.9%
CC(CC(=O)O)Nc1ccccc1O (configuration not stated) | 49.3%
CCOC(=O)c1c(C)c(C(=O)NCc2cccnc2)c(C)n1CC | 108% (active)
Cn1c(CNc2nc3ccccc3n2C)nc2ccccc21 | 3.4%
CCOCCNC(=O)c1ccc2c3c(cccc13)CC2 | -8.4%
COCCCNC(=S)Nc1ccccc1C | 15.8%
CCOc1ccc(NC(=O)c2ccc(NC(=S)NC3CC3)cc2)cc1 | 12.4%
Cn1c(-c2ccccc2)c(C(=O)CCl)c2ccccc21 | -33.5%
CCN(CC)c1ccc(NC(=S)NC(=O)Cc2ccccc2)cc1 | 50.1% (active)
COc1cccc(N=Cc2c[nH][nH]c2=O)c1 | 16.7%
O=C1CCCN1c1nccs1 | -6.6%
O=C(O)C1=C[C@@H](c2csc3ccccc23)C[C@@H](OCCCCO)O1 | 1.5%
COc1cc(N/C=C2\CC(=O)NC(C)=C2C#N)cc(OC)c1OC | 70.9% (active)
COc1cc(C(c2oc(CO)cc(=O)c2O)c2oc(CO)cc(=O)c2O)cc(OC)c1OC | -11.4%
Cc1cc(C)c(C(=O)COc2cccnc2[N+](=O)[O-])cc1C | 24.3%
CN(C)c1ccc(/C(=N\O)c2ccccc2)cc1 | 5.9%
COc1ccc(O)c(CNc2ccccc2F)c1 | 17.2%
COc1ccc(N2C(=O)CSC(c3ccccc3)C2=O)cc1 (configuration not stated) | 4.1%
